Measurements as given in the supplement of paper PMC4166925.
± gives the standard deviation of the averaged measurements. Whole data set: some 33,000 sequences, median “E-score (dimensionless, -0.5 to 0.5)” near -0.046, cut for the highest 2% near 0.36. This excerpt belongs to a sample that is enriched for the highest values.

Each sequence was assayed on T1, SpTbr T-box DNA-binding domain (GST fusion) (assay: PBM E-score of 8-mer (E-score (dimensionless, -0.5 to 0.5)); Tbr is Tbrain of the sea star Patiria miniata (Pm) or the sea urchin Strongylocentrotus purpuratus (Sp); higher = stronger binding preference). Details: the construct has about 5 more residues each side.
T1 sequence: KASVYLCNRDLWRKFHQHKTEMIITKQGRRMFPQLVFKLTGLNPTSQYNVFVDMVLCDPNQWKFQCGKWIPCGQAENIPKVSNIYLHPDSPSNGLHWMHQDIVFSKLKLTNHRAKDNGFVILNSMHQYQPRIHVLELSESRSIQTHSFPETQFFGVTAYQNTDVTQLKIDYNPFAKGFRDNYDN
Procedure: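 Universal protein-binding microarray (Agilent AMADID 016060, 60-bp probes with a 35-bp variable region) incubated with 200 nM GST-fused Strongylocentrotus purpuratus Tbr T-box DNA-binding domain (residues 362-554) in PBS pH 7.5. Scored for every ungapped 8-mer (given with its reverse complement) as E-score (range -0.5 to 0.5; >0.45 counts as bound) and Z-score of median probe intensity. Two replicate arrays (datasets 1 and 2).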
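Note: protein at 200 nM in PBS on universal double-stranded arrays.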

Row | Sequence | PBM E-score of 8-mer
1 | ACCACCCT | 0.0155 ± 0.074
2 | GGGCGCTA | 0.314 ± 0.014
3 | CGCAATTC | 0.169 ± 0.0051
4 | ATGCTCCG | -0.0668 ± 0.061
5 | GCGGAGAA | 0.059 ± 0.053
6 | ACCACCAT | 0.108 ± 0.082
7 | GGGTGTAA | 0.386 ± 0.0076
8 | GATCGCTA | 0.136 ± 0.022
9 | GGCCGTAC | -0.249 ± 0.0084
10 | CCCACCTA | 0.282 ± 0.013
11 | CAAGGTCC | -0.257 ± 0.041
12 | AAACCATC | -0.0776 ± 0.02
13 | GCTGTGAA | 0.4045 ± 0.0013
14 | CAGGCGTC | 0.236 ± 0.056
15 | CGTGACAC | 0.38 ± 0.015
16 | CTTCTCTC | 0.08 ± 0.04
17 | CAGATTGA | -0.076 ± 0.021
18 | AACCTGCC | -0.0535 ± 0.017
19 | AAGGGAAA | -0.289 ± 0.05
20 | CACCTTAG | 0.401 ± 0.04
21 | ACGACACG | 0.226 ± 0.042
22 | GCAACACC | 0.439 ± 0.0069
23 | AAACAGAT | -0.136 ± 0.01
24 | CACGCCTA | 0.375 ± 0.016
25 | AATTCGCG | 0.279 ± 0.02
26 | CGCGAACC | 0.375 ± 0.013

Row | Sequence | PBM E-score of 8-mer
27 | AACCTTGC | 0.00568 ± 0.0057
28 | CACTTAGG | 0.117 ± 0.04
29 | CGTCACAC | 0.43 ± 0.011
30 | CTACTGTC | 0.1 ± 0.024
31 | ATATAGGC | -0.0504 ± 0.058
32 | GGTGTGTA | 0.356 ± 0.008
33 | GTCTATAA | -0.0104 ± 0.0026
34 | AGACCCAC | 0.0705 ± 0.1
35 | ACTTAATG | -0.1 ± 0.055
36 | GACAACAA | 0.215 ± 0.015
37 | GGGTGCCA | 0.3739 ± 0.003
38 | CCACCTGA | 0.148 ± 0.02
39 | CCCCCCCC | -0.0653 ± 0.059
40 | CATGGGCC | -0.352 ± 0.015
41 | AGGCGCGC | 0.185 ± 0.039
42 | ATACCTGC | -0.0105 ± 0.0085
43 | AGCGTGAC | 0.3372 ± 0.0013
44 | TATTGCCA | 0.0232 ± 0.0082
45 | GATCGCGC | 0.352 ± 0.025
46 | GCGCTACC | 0.295 ± 0.0067
47 | AGCGCGAG | 0.306 ± 0.017
48 | ACTTCTAC | 0.037 ± 0.013
49 | CACGTGAC | 0.286 ± 0.042
50 | CACTTGCG | 0.387 ± 0.026
51 | ACACCTTA | 0.46892 ± 0.00038
52 | ACACGTGC | 0.3851 ± 0.0015

Row | Sequence | PBM E-score of 8-mer
53 | AACCTGTC | 0.248 ± 0.011
54 | ACACCCGC | 0.3794 ± 0.0031
55 | AGTGTCAG | 0.371 ± 0.0097
56 | AGTTGCTA | 0.239 ± 0.042
57 | ATGTGAAC | 0.203 ± 0.012
58 | CGCGAACA | 0.36 ± 0.019
59 | CGCAACAC | 0.306 ± 0.024
60 | CGAGGTAC | -0.11 ± 0.026
61 | ACAGTGTG | 0.338 ± 0.011
62 | ACGCAACA | 0.121 ± 0.024
63 | AGTTGCGC | 0.13 ± 0.063
64 | ACGCTTAA | 0.11 ± 0.0092
65 | CGCGACAA | 0.309 ± 0.0049
66 | AGTTAGCA | 0.284 ± 0.045
67 | GGTGCGAC | 0.452 ± 0.0081
68 | AAGCAAGG | -0.0863 ± 0.017
69 | ATAACCGA | -0.206 ± 0.066
70 | AACCTTCG | -0.0878 ± 0.018
71 | CTTACACC | 0.392 ± 0.025
72 | ACCACACC | 0.369 ± 0.029
73 | TACCCGGA | -0.128 ± 0.15
74 | CAGCGTGG | -0.111 ± 0.012
75 | ACAGGTGC | 0.436 ± 0.013
76 | CAGATCAG | -0.0587 ± 0.00064
77 | CTCCGGCA | 0.0686 ± 0.041
78 | CTCGGGAC | -0.118 ± 0.062

Row | Sequence | PBM E-score of 8-mer
79 | AACCTCTG | -0.137 ± 0.075
80 | CCCACACG | 0.15 ± 0.1
81 | AGCGCGAC | 0.253 ± 0.026
82 | CTCACCTA | 0.385 ± 0.014
83 | ATCCTGTG | 0.00404 ± 0.015
84 | CGTGTGTC | 0.172 ± 0.058
85 | TGTGCCAA | 0.364 ± 0.021
86 | GTTGTGAA | 0.4 ± 0.015
87 | GAAGTGTA | 0.304 ± 0.0081
88 | CACCGCCG | 0.151 ± 0.1
89 | AGTTGTGA | 0.407 ± 0.0049
90 | ATTCAAAT | -0.0886 ± 0.04
91 | CAACTCTG | 0.225 ± 0.013
92 | AGCGCGAA | 0.405 ± 0.019
93 | CCGCGAGA | 0.224 ± 0.037
94 | AAAAGTGT | 0.39 ± 0.016
95 | GAACTTGA | -0.0691 ± 0.0032
96 | CGCGTTTA | 0.0979 ± 0.059
97 | GCACTCCC | 0.128 ± 0.051
98 | AACTGGTG | 0.188 ± 0.02
99 | GGAGGGTA | -0.0485 ± 0.045
100 | AGAGGTGG | 0.285 ± 0.031
101 | AGCCTATC | -0.168 ± 0.1
102 | TCTGTGAA | 0.329 ± 0.017
103 | AGCTGTTG | 0.208 ± 0.0081
104 | CCACTTGC | 0.192 ± 0.049

Row | Sequence | PBM E-score of 8-mer
105 | GCCCCTGA | -0.091 ± 0.031
106 | GTCACAAC | 0.293 ± 0.0073
107 | ATCGCGAG | 0.255 ± 0.0054
108 | GCACACGA | -0.113 ± 0.11
109 | GCTCTGTA | -0.199 ± 0.025
110 | CTGGCACA | 0.1856 ± 0.00035
111 | GTCTTGGA | -0.322 ± 0.015
112 | CGCTCACC | 0.0959 ± 0.018
113 | AGGCGACC | 0.012 ± 0.083
114 | CTCGGCCC | -0.0368 ± 0.041
115 | AGATCACA | 0.342 ± 0.02
116 | CAGCTGCC | -0.0128 ± 0.074
117 | CACACGGC | 0.151 ± 0.069
118 | ATCACCTG | 0.304 ± 0.022
119 | GGTCACAA | 0.2073 ± 0.00096
120 | GGTGTCGA | 0.453 ± 0.015
121 | AACCTCCA | -0.135 ± 0.018
122 | GCTTATCC | 0.125 ± 0.027
123 | AGGTTTGC | -0.0997 ± 0.11
124 | AGGTGGGA | 0.433 ± 0.0055
125 | CGCCTTGA | 0.159 ± 0.083
126 | ATAGCACG | 0.34 ± 0.0094
127 | GTCGTCAC | 0.337 ± 0.025
128 | CCCTATCA | 0.0101 ± 0.042
129 | CGCACGTC | 0.331 ± 0.013
130 | ACACATCA | 0.339 ± 0.0072

Row | Sequence | PBM E-score of 8-mer
131 | ACGTCCTA | -0.17 ± 0.032
132 | ATGTGCCG | 0.175 ± 0.032
133 | GGTGTTAA | 0.472 ± 0.0062
134 | AACCTTCC | -0.169 ± 0.048
135 | AAGTGACG | 0.4 ± 0.0071
136 | GACCTACC | -0.129 ± 0.006
137 | GCGTGAGA | 0.361 ± 0.03
138 | AGTTTGAC | 0.143 ± 0.018
139 | AAAGTGAC | 0.367 ± 0.032
140 | CCTGGGCG | 0.118 ± 0.03
141 | AAACTGAG | -0.1 ± 0.018
142 | ATGGTGGC | 0.274 ± 0.028
143 | CCAAGTAA | -0.21 ± 0.095
144 | AAGGAGGG | -0.0491 ± 0.018
145 | ACACTTGG | 0.367 ± 0.022
146 | ACACCTAT | 0.4592 ± 0.0012
147 | AAAACTCC | -0.156 ± 0.054
148 | GTTCCTCA | -0.0698 ± 0.064
149 | AAGCGAGG | 0.115 ± 0.03
150 | ATGGGGGC | -0.283 ± 0.021
151 | CGTCAACA | 0.356 ± 0.0058
152 | CGTGCTAC | 0.128 ± 0.0037
153 | TCATTGAA | -0.129 ± 0.0043
154 | AGGTGACT | 0.276 ± 0.001
155 | CTGTTAAA | 0.231 ± 0.041
156 | ATTGTCGC | 0.263 ± 0.028

Row | Sequence | PBM E-score of 8-mer
157 | ACTCGATG | -0.0556 ± 0.081
158 | ATAACGCC | 0.28 ± 0.032
159 | GTGTCATA | 0.404 ± 0.022
160 | AGTTGTGG | 0.164 ± 0.06
161 | CACACAGG | 0.244 ± 0.0081
162 | ATCGCGCG | 0.337 ± 0.004
163 | ACTGGACC | -0.203 ± 0.069
164 | CACCTTTA | 0.414 ± 0.0042
165 | CATCTCAC | 0.308 ± 0.006
166 | AGTTCACC | -0.00201 ± 0.066
167 | CGACCCGA | -0.0816 ± 0.051
168 | ACAGTGTC | 0.213 ± 0.0024
169 | CACCTTGC | 0.389 ± 0.013
170 | AATCGCGA | 0.3847 ± 0.00013
171 | AGTGTGTA | 0.229 ± 0.018
172 | GCCAGGCC | -0.217 ± 0.036
173 | CCCGACAG | 0.0718 ± 0.038
174 | CGTCGACA | 0.251 ± 0.031
175 | CAGAGCAG | -0.246 ± 0.033
176 | ACTCGCTC | -0.0581 ± 0.083
